# Records with an inconclusive call do not appear. Calls of active or inactive are those of the source. Calls come from the whole dose curve; as a rule, active = well fitted inhibition curve with a large enough effect; inconclusive = small, poorly fitted or top-dose-only effect; inactive = no such curve, though single readings can be large or run the other way. *1 amine or outer side, *2 acyl side, *3 side chain or, on linkers, in order; H or OH if unused. Where a SMILES comes first, the peptide text is derived from it. [ ]: non-standard residue; d: D form. X13 = O=C(C(CC(O)CO)O[*:1])[*:2]; NMeV = CN[CH](C(=O)O)C(C)C; NMeA = CN[CH](C)C(=O)O; βAla = NCCC(=O)O
# Experiment: Primary fluorescence-based thiol-reactive (MSTI) qHTS assay for identification of artifact compounds. (AID 1845221); note: nearly all actives have a fitted effect of over 65% in size;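 for activity change, negative = thiol reactive: thiol-reactive compounds lower the probe fluorescence signal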
# Conditions: MSTI thiol-reactivity probe, 1 h; series mostly up to 53.8 µM; activity change, negative = thiol reactive: at the top concentration
# In short: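 MSTI probe at 4 uM final in 2% DMSO/PBS pH 7.4; compounds, 1 h at room temperature in dark. Fluorescence Ex/Em 525/598 nm, normalised to Acetyl-MSTI and MSTI, fitted to 4-parameter Hill.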
# Potency is the fitted concentration of half-maximal effect.
Compound,"activity change, negative = thiol reactive",Potency
CCCC/C=C\CCCCCc1cc(=O)c2ccccc2n1C,33.1% (inactive),
C=C1C(=O)O[C@@H]2C[C@]3(C)[C@@H](CCC(C)=O)[C@@H]3C[C@H]12,8.84% (inactive),
CC1=C2C[C@H]3OC(=O)[C@H](O)[C@@]4(O)[C@@H](C)[C@@H](O)[C@H](O)C([C@@]2(C)[C@H](O)[C@@H](O)C1)[C@@]34C (some centres undefined),-12.8% (inactive),
O=C(O)c1ccc(NC(=O)[C@H](CC2CCCC2)n2cnc(C(F)(F)F)c2)nc1,41.9% (inactive),
CC1(C(=O)O)CCCC2(C)C3CC4C5CC3(CCC12)CC45C (centres undefined),29.1% (inactive),
O=C(NC/C=C/CN1CCN(c2cccc(Cl)c2Cl)CC1)c1ccc(-c2ccccn2)cc1,190% (inactive),
CC(=O)NC(C(=O)OC1CCC(C)(C)C2CC=C3C(=O)OCC3C12C)C(C)C (centres undefined),33.9% (inactive),
CC(=O)OCC1=CCC2C(C)(C)CCCC2(C)C12CCC(C)(CC(=O)O)O2 (centres undefined),44.1% (inactive),
COC(=O)C(CC1(O)c2ccccc2N2C(=O)C(C)(C)N(O)C21)n1cnc2ccccc2c1=O (centres undefined),-16% [at 25.6 µM] (inactive),
COc1ccc(S(=O)(=O)Nc2nc(-c3cccc([N+](=O)[O-])c3)cs2)cc1OC,,1.19 µM (active)
C=CCC/C=C/C#CCCCCCCCC[C@H]1C(=O)O[C@H](C)[C@@H]1O,48.9% (inactive),
CCOC(=O)COc1ccc2c(c1)C[C@@H](NC[C@H](O)c1cccc(Cl)c1)CC2,26.3% (inactive),
CCCCC(=O)N1c2ccccc2NC2=C(C(=O)CCC2)C1c1ccccc1Cl (centres undefined),93.3% (inactive),
C[C@H]1[C@H](C)CC[C@]2(C(=O)O)CC[C@]3(C(=O)O)C(=CCC4[C@@]5(C)CC[C@H](O[C@@H]6O[C@@H](C)[C@H](O)[C@@H](O)[C@H]6O)C(C)(C)C5CC[C@]43C)[C@H]12 (some centres undefined),70.3% [at 25.6 µM] (inactive),
C=C(C(=O)O)[C@@H]1CC[C@@]2(C)CCC[C@@](C)(O)[C@@H]2C1,-19.1% (inactive),
OC[C@H]1O[C@@H](Oc2cc(O)cc(-c3cc4ccc(O[C@@H]5O[C@H](CO)[C@@H](O)[C@H](O)[C@H]5O)cc4o3)c2)[C@H](O)[C@@H](O)[C@@H]1O,,10.3 µM (active)
COc1ccnc(CCc2nc3ncccc3[nH]2)c1,-7.95% (inactive),
Cc1oc2nc3c(c(NC(=O)CN4CCCC4=O)c2c1C)CCCC3,38.1% (inactive),
C/C=C/C1OC2=C(C(=O)OC2(C)O)C(O)C1O (centres undefined),-19.1% (inactive),
O=C(Nc1ccn(Cc2c(F)cccc2C(F)(F)F)n1)c1c(F)cccc1F,27.2% [at 11.5 µM] (inactive),

Compound,"activity change, negative = thiol reactive",Potency
COc1ccc(C(=O)NCc2cc(C(C)C)no2)cc1OC1CCN(C)CC1,-10.8% (inactive),
C=C1CC[C@H]2[C@@](C)(CCC(O)[C@@]2(C)CO)[C@@H]1/C=C/C(=C\C(=O)O)C(=O)O (some centres undefined),,5.21 µM (active)
NC(=O)[C@H](Cc1ccccc1)NC(=O)[C@H](CCCN=C(N)N)NC(=O)C12CC3CC(CC(C3)C1)C2,37.2% [at 11.5 µM] (inactive),
COc1cc(C(C)=O)ccc1O[C@@H]1O[C@H](CO)[C@@H](O)[C@H](O)[C@H]1O,3.61% (inactive),
CCCC(=O)Nc1cccc(NC(=O)c2ccccc2Br)c1,40.6% (inactive),
Cc1occc(=O)c1O[C@@H]1O[C@H](COC(=O)CC(C)(O)CC(=O)O)[C@@H](O)[C@H](O)[C@H]1O (some centres undefined),-28.2% [at 25.6 µM] (inactive),
Cc1cc(Cn2cnc3c2CC(C(=O)O)N(C(=O)C(c2ccccc2)c2ccccc2)C3)ccc1N(C)C (centres undefined),91.2% (inactive),
CSCC[C@H](NC(=O)[C@H](CO)NC(=O)[C@H](CCC(=O)O)NC(C)=O)C(=O)N[C@H](C=O)CC(=O)O (Ac-ESMD-aldehyde),10.4% [at 11.5 µM] (inactive),
CCC(=O)OCC(=O)[C@@]1(OC(=O)CC)[C@@H](C)C[C@H]2[C@@H]3CCC4=CC(=O)C=C[C@]4(C)[C@@]3(F)[C@@H](O)C[C@@]21C,1.45% (inactive),
C[C@@H]1O[C@@H](O[C@@H]2[C@@H](O)[C@H](O[C@H]3[C@H](O[C@H]4CC[C@@]5(C)C(CC[C@]6(C)C5CC=C5[C@@H]7CC(C)(C)CC[C@]7(C(=O)O[C@@H]7O[C@H](CO)[C@@H](O)[C@H](O)[C@H]7O)CC[C@]56C)C4(C)C)O[C@H](C(=O)O)[C@@H](O)[C@@H]3O)OC[C@H]2O)[C@H](O)[C@H](O)[C@H]1O (some centres undefined),351% [at 11.5 µM] (inactive),
COc1ccc(CCc2nc3cc(-c4c(C)noc4C)ccc3n2C[C@H](C)N2CCOCC2)cc1Cl,4.24% (inactive),
C=C1CCc2occ(C)c2[C@H]2[C@H]1[C@@]13O[C@@]1(C[C@@H](C)[C@H]3OC(C)=O)[C@H]1O[C@@]21C,35.3% (inactive),
CC(NC(=O)c1ccccc1N)C(=O)O (centres undefined),13.8% (inactive),
CC1(C)COC(=O)[C@@H]1O[C@@H]1O[C@H](CO)[C@@H](O)[C@H](O)[C@H]1O,-29.5% (inactive),
O=C(O)CCc1c(C(=O)O)[nH]c2cc(Cl)cc(Cl)c12,-3.36% [at 25.6 µM] (inactive),
CC1(C)CC[C@]2(C(=O)O)CC[C@]3(C)C(=CCC4[C@@]5(C)C[C@H](O)[C@H](O[C@@H]6O[C@H](CO)[C@@H](O)[C@H](O)[C@H]6O)[C@@](C)(CO)C5[C@H](O)C[C@]43C)[C@@H]2C1 (some centres undefined),415% [at 25.6 µM] (inactive),
CCC(C)C1NC(=O)C2CCCN2C(=O)C(CC(O)CO)OC(=O)CCNC(=O)C(C)N(C)C(=O)C(C(C)C)N(C)C1=O (centres undefined) (cyclo([X13]PI[NMeV][NMeA][βAla]); configuration not given here),9.12% [at 25.6 µM] (inactive),
CC(C)C1NC(=O)CNC(=O)C2CCCN2C(=O)C(Cc2c[nH]c3ccccc23)NC(=O)CNC(=O)C(Cc2ccc(O)cc2)NC(=O)CNC1=O (centres undefined) (cyclo(GVGYGWP); configuration not given here),79.1% [at 25.6 µM] (inactive),
CC1(C)CC[C@]2(C(=O)O)CC[C@]3(C)C(=CCC4[C@@]5(C)C[C@@H](O)[C@H](O)[C@](C)(CO)C5CC[C@]43C)[C@@H]2[C@@H]1O (some centres undefined),36.1% [at 25.6 µM] (inactive),

# Source: PubChem BioAssay (NCATS)
